Reference: PubChem BioAssay AID1241 (SRMLSC, 2008)
About 840 (70%) of roughly 1,200 compounds were called active. No rule for the calls is given here. The set was probably picked from earlier hits. Not all results are given here. Entries with a potency or affinity are not part of this list.

Assay: compounds inducing NF-kB luciferase expression – cell-based, SH-SY5Y, dose response (AID 1241)
Details: SH-SY5Y NF-kB promoter luciferase reporter; series mostly up to 30 µM

Fold induction over control, inactive:
Oc1ccc(-c2csc(Nc3ncccn3)n2)cc1O
CC(C)(C)c1ccc(OCCn2ccccc2=O)cc1
COc1ccc2oc(C(=O)c3ccccc3)c(N)c2c1
COc1ccc2[nH]c(-c3cccc(F)c3)cc(=O)c2c1
COc1ccc(C(=S)Nc2ccc(N(C)C)cc2)cc1
Cc1nc(-c2ccccc2)sc1-c1ccnn1C
Nc1ccccc1C#Cc1ccccc1
CCOC(=O)c1c(C)oc2c1c(C(c1cccnc1)N1CCCCC1)c(O)c1ccccc12 (stereo not given)
O=C(Nc1ccc(Cl)cc1F)c1ccccc1Br
CCOC(=O)c1cnc(SCCc2ccccc2)nc1N
O=C(O)c1cccc(N=NN2CCCCCC2)c1
O=C(O)c1cc(N/N=C/C=C/c2ccccc2)ccc1Cl
COc1ccccc1OCCN1CSC(=S)N(C)C1
CC(C)(C)c1ccc(/C=N/Nc2cccc(C(=O)O)c2)cc1
O=C(O)/C=C\C(=O)Nc1ccccc1C#Cc1ccc(Br)cc1
Cc1ccccc1Nc1nc2ccccc2s1
N=c1c(C(=O)NCc2ccccc2)cc2c(=O)n3ccccc3nc2n1Cc1ccco1
O=C(/C=C/Nc1cccc([N+](=O)[O-])c1)c1cccs1
CCOc1ccc(NC(=O)c2ccccc2O)cc1
Cc1ccc(C(=O)N/N=C2\CCc3ccccc32)c(C)c1
CCCSc1nsc(NC(=O)CCC)n1
S=C(c1ccc(-c2ccc(Br)cc2)o1)N1CCCCC1
Nc1ncn(CC(=O)c2ccccc2)n1
CCc1ccc(C(=O)NC(=S)Nc2ccc3c(c2)OCCO3)cc1
COc1ccc(-c2nnc(SC(C)C(=O)Nc3cccc(Cl)c3)o2)cc1 (stereo not given)
Cc1ccc(C(=O)/C=C/Nc2cccc([N+](=O)[O-])c2)o1
Cc1ccc(C(=O)CCNc2ccc(F)c(Cl)c2)o1
COc1cccc(-c2noc(-c3cccnc3)n2)c1
Cc1nn(-c2ccccc2)c(N)c1N=Nc1ccccc1
Cc1[nH]n(C(N)=S)c(=O)c1N=Nc1ccc2ccccc2c1
Nc1nc(Nc2cccc(F)c2)nc2ccccc12
COc1ccc(C2=NN(C(C#N)c3ccc(OC)c(OC)c3)C(c3ccccc3)C2)cc1 (stereo not given)
Cc1cc2nc(-c3cccnc3SCC(=O)NCc3ccco3)[nH]c2cc1C
COc1cc(/C=C/C(=O)CC(=O)/C=C/c2ccc(O)c(OC)c2)ccc1O
COC(=O)CCCSc1nccn1-c1ccccc1
O=C(/C=C/Sc1ccccc1)c1ccc(Cl)cc1
Cc1ccc(/C=C/C(=O)Nc2ccccc2C(N)=O)cc1
CC(=Nc1cccc(C)c1)c1sc2ccccc2c1O
Oc1ccc(-c2csc(-c3ccccc3)n2)cc1O
COC(=O)c1cc(-c2c(C)nn(-c3ccccc3)c2C)n[nH]1
Cc1ccc(C(=O)Nc2cccc(C(=O)O)c2)cc1
O=C(NCCn1ccc2ccccc21)c1ccc2c(c1)OCO2
O=C(NC1CCCC1)c1cc(-c2cccs2)on1
COc1ccc(C(=O)Nc2cccc(OC)c2)cc1
N/C(=N\OC(=O)c1ccc2c(c1)OCO2)c1ccc(Cl)cc1
O/N=C/c1ccc(OCc2ccccc2)c(Br)c1
Cc1ccc(COc2ccc(/C=N/O)cc2)cc1
O=C(CCSc1ccc(Cl)cc1)Nc1cccnc1
O=C(NCCc1ccccc1)c1cc(-c2ccco2)on1
COc1ccc(/C(N)=N/OC(=O)CSc2ccccc2)cc1
Cc1ccc(O)c(/C=N/NC(=O)c2[nH]ncc2Br)c1
CCCc1noc(-c2ccc(-c3ccccc3)cc2)n1
CCOC(=O)c1c(NC(=O)CC(C)C)sc(C(C)=O)c1C
CCOC(=O)c1c(C)[nH]c(C(=O)Nc2ccc3c(c2)OCO3)c1C
CCOC(=O)c1cc(C(=O)Nc2ccccc2F)nn1C
CC(=O)Nc1ccc(N=Nc2ccccc2)cc1
COc1cccc(C(=O)Oc2ccccc2/C=C\C(=O)c2cc3ccccc3o2)c1
COc1ccc2cc(CCNC(=O)c3cccs3)c(=O)[nH]c2c1
O=C(/C(=C/c1ccc(Cl)cc1)c1nc2ccccc2[nH]1)c1ccccc1
COc1ccc(-c2cnn3c(N)c(S(=O)(=O)C(C)(C)C)cnc23)cc1
CCOC(=O)C1=C(c2ccccc2)O/C(=C(/C#N)C(F)(F)F)S1
Cc1ccc(-c2nc3ccccc3s2)cc1NC(=S)NC(=O)c1ccccc1
CCc1nc2ccc(C(=O)O)cc2nc1CC
CCOc1ccc(NC(=O)c2nsc(Cl)c2Cl)cc1
CC(C)(C)c1ccc(NC(=O)Nc2ccc(OCC(=O)N3CCOCC3)cc2)cc1
O=C(OCC(=O)N1CCOCC1)c1ccccc1Cc1ccccc1
CCc1ccc(NC(=O)c2ccc3ncsc3c2)cc1
CCc1ccc(NC(=O)c2cc(C(C)C)on2)cc1
Cc1nc2ccc(NC(=O)Cc3ccccc3F)cc2s1
O=C(O)c1ccc(-c2nc(-c3ccc(Cl)cc3)cs2)cc1
O=C(c1ccccc1)c1cnc(-c2ccccc2)s1
Oc1ccc2c(c1)oc1cc(O)ccc12
CN=c1scc(C)n1/N=C/c1cc(Br)c(O)c(Br)c1
O=C(OCC(F)(F)F)c1cccc(COc2ccc3ccccc3c2)c1
COc1ccc(OCc2cccc(C(=O)Nn3cc([N+](=O)[O-])cn3)c2)cc1
COc1ccc(C(=O)OCCc2ccc(O)cc2)cc1
O=C(COC(=O)C1CCCCC1)Nc1ccc([N+](=O)[O-])cc1
Cc1cccn2cc(-c3ccc(Cl)cc3)nc12
Cc1ccc(Nc2n[nH]c(C)c2[N+](=O)[O-])c(C)c1
CC(=O)c1cc(NC(=O)c2ccccc2)c(=O)oc1C
CCOC(=O)c1sc(NC(=O)c2ccccc2OC)nc1C
Cc1ccn2cc(CSc3ccccc3)nc2c1
CCSc1nnc(NC(=O)c2ccc(C)cc2)s1
Cc1nc(N2CCCCC2)c2c(-c3cccs3)csc2n1
Cc1ccc(-c2cc(-c3ccccc3C)[nH]n2)c(O)c1
Cc1ccc(C(=O)Oc2oc(-c3ccco3)nc2C=Nc2ccc(Cl)cc2)cc1
O=c1[nH]c(-c2ccco2)nc2sc3c(c12)CCCC3
c1ccc(-c2ccc(-c3nc(-c4cccnc4)no3)cc2)cc1
CC(=O)Nc1ccc2oc(-c3ccccc3)nc2c1
C=CCSC(=C(C#N)C#N)c1cc2c([nH]1)CCCC2
Cc1ccc(-n2c(C)cc(C(=O)CSc3nncs3)c2C)cc1
Cc1ccc(C(=O)/C=C/c2cn(CN3CCN(C)CC3)c3ccccc23)cc1
OCCC1CN(Cc2ccc3nsnc3c2)CCN1C1CCCC1 (stereo not given)
C/C(=N\O)c1sc(-c2ccccc2)nc1C
C/C(=N\OC(=O)NC(C)C)c1sc(-c2ccc(Cl)cc2)nc1C
Cc1ccc2c(c1)C(=NC1CCCCC1)c1cc3ccccc3nc1-2
Cc1ccc(Nc2nc3ccccc3[nH]2)nc1
Cc1ccccc1C(=O)Nc1cccc(NC(=O)Cn2cnc3c(=O)n(C)c(=O)n(C)c32)c1
CCOC(=O)c1cc(C(=O)Nc2cccc(C)c2)nn1C
CCc1ccc(NC(=O)c2onc(C)c2Cl)cc1
COc1ccccc1C(=O)O/N=C(\N)c1ccc(Cl)cc1
Cc1ccc(/C(N)=N/OC(=O)c2ccc(F)cc2)cc1
N/C(=N\OC(=O)c1ccc(Br)cc1)c1ccccc1
N/C(=N\OC(=O)c1ccccc1Cl)c1cccnc1
Cc1cc(/C=N/NC(N)=S)c(C)n1-c1ccc(Cl)c(Cl)c1
COc1cccc(C(=O)Nc2ccc(C3CC3(Cl)Cl)cc2)c1 (stereo not given)
Cc1onc(-c2c(F)cccc2Cl)c1C(=O)OCn1nnc2ccccc2c1=O
COc1c(Cl)cc(Cl)cc1/C=C/C(=O)c1ccc(NC(=O)c2cccs2)cc1
Cc1ccc(Nc2n[nH]c(C)c2[N+](=O)[O-])cc1C
Oc1cccc2ccc(/C=C/c3c(F)cccc3Cl)nc12
O=C(CCc1nnc(CCCc2ccccc2)o1)NC(C1CC1)C1CC1
COc1cc(NC(=O)CSc2nc3ccccc3cc2C)c(C(=O)O)cc1OC
N/C(=N\OC(=O)Cc1cccc2ccccc12)c1ccccn1
N/C(=N\OC(=O)COc1cc(Cl)c(Cl)cc1Cl)c1ccccn1
N#Cc1cc2ccccc2nc1SCc1ccccn1
Clc1ncccc1-c1nnn(-c2ccccc2)n1
Fc1ccc(-n2nnc(-c3cccnc3Cl)n2)cc1
Cc1csc(NC(=O)NC2(C(F)(F)F)Oc3ccccc3O2)n1
CC(C)c1ccc(NC(=O)c2csnn2)cc1
CC(=O)Nc1ccc(N=Nc2ccc(O)cc2)cc1
Cc1ccc(NC(=O)Nc2ccc3c(c2)nc(C)n3C)cc1
COc1ccc(NC(=O)c2noc3c2CCCCC3)cc1
CS(=O)(=O)c1ccc(C(=O)OCc2nnc(-c3ccc(Cl)cc3)o2)cc1[N+](=O)[O-]
COc1ccc(/C=C/C(=O)c2ccccc2)c(OC)c1
Cc1nn(C)cc1/C=C/C(=O)c1cccs1
